Data from PubChem BioAssay (Tox21).
Results filed as inconclusive are left out. Unmarked numbers belong to inactive results. Calls of active or inactive are those of the source. Calls come from the whole dose curve; as a rule, active = well fitted activation curve with a large enough effect in the repeat runs; inconclusive = weak or mixed curves; inactive = flat fitted curve, though single readings scatter.

molecular target: Nuclear receptor subfamily 1 group I member 2 (Homo sapiens) (UniProt O75469); assay: Human pregnane X receptor (PXR) activation by small molecules, qHTS assay (AID 1346985); details: DPX-2 HepG2 CYP3A4-luciferase, 24 h; series mostly up to 38.3 µM; activation: at the top concentration; note: nearly all actives have a fitted effect of over 40% in size
Description: National Center for Advancing Translational Sciences [NCATS]
NIH Chemical Genomics Center [NCGC]
U.S. Environmental Protection Agency [EPA]
National Institutes of Environmental Health Sciences [NIEHS]
National Toxicology Program [NTP]
The Pregnane X receptor (PXR), a ligand activated nuclear receptor plays a critical role in the regulation of genes involved in drug metabolism and transporters. Activation of PXR may be involved in the unwanted adverse drug-drug interactions. […] Therefore, identification of compounds with the potential for PXR activation can be of importance in improving the efficacy of drugs with less toxicity and avoiding drug-drug interactions.
DPX-2 (Puracyp, Inc.) cell lines, used for screening against human PXR activation has HepG2 cells co-transfected with a PXR response element and a luciferase construct containing CYP3A4 promoter. Increase in luciferase activity can be used to identify the compounds that activate the PXR pathway.
DPX-2 cells were dispensed at 2,000 cells per well in 5uL of assay medium into white, solid-bottom 1536-well plates using a Multidrop Combi dispenser (Thermo Scientific). The assay plates were incubated at 37C for 5hr before transferring 23nL of test compounds dissolved in DMSO and positive control via Pintool station (Wako). The assay plates were incubated at 37C for 24hr. Then 5ul One-Glo assay reagent (Promega) was added to each plate by a Flying Reagent Dispenser (FRD, Aurora Discovery) and following 30 min incubation at room temperature, luciferase activity was quantified on a ViewLux plate reader (Perkin Elmer).
% is set by controls: 0 for no effect and ±100 for the full control effect; potency is the fitted concentration of half-maximal effect.

SMILES | activation | Potency
O=C(O)c1ccccn1 | -4.49% | 
Clc1ccccc1Cl | 0.996% | 
CN(C)[C@@H]1C(=O)C(C(N)=O)=C(O)[C@@]2(O)C(=O)C3=C(O)c4c(O)cccc4[C@@](C)(O)[C@H]3C[C@@H]12 | -11.1% [at 17.1 µM] | 
CC(C)=C[C@@H]1[C@@H](C(=O)OCc2coc(Cc3ccccc3)c2)C1(C)C |  | 22.4 µM (active)
CC1OC(C)OC(C)O1 (stereo not given) |  | inactive
OC(O)C(Cl)(Cl)Cl | -8.96% | 
C[C@]12CC[C@H]3[C@@H](CC[C@@]45O[C@@H]4C(O)=C(C#N)C[C@]35C)[C@@H]1CC[C@@H]2O | 6.91% | 
C#CCN(C)[C@H](C)Cc1ccccc1 | 15% | 
O=[N+]([O-])c1ccccc1 | 17.3% | 
O=[N+]([O-])c1ccc([As](=O)(O)O)cc1 | -5.49% | 
Nc1ccccc1C(=O)O | -2.03% | 
O=C(NC(=O)c1c(F)cccc1F)Nc1cc(Cl)c(OC(F)(F)C(F)C(F)(F)F)cc1Cl (stereo not given) | 5.75% | 
O=c1n(Cl)c(=O)n(Cl)c(=O)n1Cl | -7.03% | 
Clc1ccc(Cl)cc1 | -2.29% | 
CCOC(=O)c1ccccc1C(=O)OCC | 7.46% | 
